Screens from PubChem.
MEX-5 binding = C. elegans MEX-5 TCR-2 RNA binding activity. Q9XUB2. MEX-5/FITC-TCR2 RNA binding, fluorescence polarization; active compounds read low. activity score (negative = inhibition of binding), % at 10 µM. 300,000 tested, 0.38% active. AID 1832;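 active means inhibition past about -25% in most replicates, and total fluorescence under double the plate's negative control median, limit read from the data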;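 further: 0% = DMSO and -100% = 5 µM competing unlabeled TCR2 RNA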
Target sequence (Q9XUB2 whole entry, looked up): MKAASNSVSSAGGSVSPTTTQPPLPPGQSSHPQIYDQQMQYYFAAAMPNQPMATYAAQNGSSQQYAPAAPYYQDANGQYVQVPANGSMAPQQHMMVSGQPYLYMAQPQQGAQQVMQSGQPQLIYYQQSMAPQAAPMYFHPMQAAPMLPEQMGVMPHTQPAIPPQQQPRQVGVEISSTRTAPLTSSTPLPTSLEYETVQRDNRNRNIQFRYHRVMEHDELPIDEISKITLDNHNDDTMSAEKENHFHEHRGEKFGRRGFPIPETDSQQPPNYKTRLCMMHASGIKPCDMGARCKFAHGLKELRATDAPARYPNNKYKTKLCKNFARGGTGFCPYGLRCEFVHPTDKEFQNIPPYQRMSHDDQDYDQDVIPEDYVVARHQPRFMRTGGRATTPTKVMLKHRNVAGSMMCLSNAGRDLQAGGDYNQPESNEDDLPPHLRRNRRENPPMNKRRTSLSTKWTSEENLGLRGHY
GLD-1 TGE inh = GLD-1-TGE RNA interaction inhibition (C. elegans). inhibition, % at 5.96 µM. AID 2280. 320,000 tested, 0.44% active. purified GLD-1 + fluorescein TGE RNA, fluorescence polarization. Q17339;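 active means percent inhibition above a per-plate cutoff, the plate mean of test compounds plus 3 SD, cut at about 30% in these data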;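 further: 0% = DMSO wells with GLD-1 and probe and 100% = wells lacking GLD-1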
MCL1-BIM inh = inhibitors of human MCL1 binding to BIM-BH3 peptide. Q07820. GST-MCL1 / FITC-Bim-BH3 fluorescence polarization. inhibition, % at 10.9 µM. 320,000 tested, 0.68% active. AID 2057;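 active means inhibition above the mean inhibition of all tested compounds plus 3 SD, set per campaign, cut at about 40% in these data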;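 further: 0% = DMSO wells and 100% = unlabeled Bim-BH3 peptide control; higher means more loss of mP so more displacement of Bim peptide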
Yeast superoxide = yeast age-related superoxide inhibition as caloric restriction mimetic; S. cerevisiae aged cells, superoxide DHE fluorescence; active compounds read low; superoxide response (% of plate mean), % at 10 µM; 330,000 tested, 0.18% active;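 active means superoxide response under a set limit, about three screen SD below normal, cut at about 65% in these data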;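 further: yeast aged for seven days with compound at 30 °C before DHE staining; 100% = average MFI of all compound-treated wells on the plate with controls excluded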
LANA-H2A inh = blocks KSHV LANA binding to histone H2A/H2B; Q9QR71; cell-free LANA-H2A/H2B peptide, fluorescence polarization; inhibition, % (test concentration not listed); 320,000 tested, 0.6% active; in the data active means inhibition mostly above about 10%, no sharp cut-off; inactive means mostly below about 6.7%
BCLXL inh = inhibitors of human Bcl-xL; Q07817; GST-Bcl-xL / FITC-Bim BH3 peptide fluorescence polarization; inhibition, % at 10.9 µM; 320,000 tested, 0.7% active; AID 2129;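 active means inhibition above the mean of all tested compounds plus 3 SD, cutoff set per campaign, cut at about 30% in these data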;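 further: 0% = DMSO wells and 100% = unlabeled Bim-BH3 peptide competitor; inhibitors lower millipolarization by displacing the labeled peptide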
Bcl-xL conf = Bcl-xL (human) inhibition, MCL1 counter-screen confirmation | 1,700 tested, 54% active | shares compounds with MCL1-BIM inh | inhibition, % at 10.9 µM | GST-Bcl-xL / FITC-Bim BH3 peptide FP binding;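 active means inhibition above a cutoff equal to the mean inhibition of all tested compounds plus 3 SD, cut at about 30% in these data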;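 further: 0% = DMSO wells and 100% = unlabeled Bim BH3 control peptide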
MCL1 BIM confirm = MCL1-BIM-BH3 interaction inhibition, confirmation; shares compounds with MCL1-BIM inh; GST-MCL1 / FITC-Bim-BH3 fluorescence polarization; inhibition, % at 10.9 µM; 1,700 tested, 61% active;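 active means inhibition above the average of all tested compounds plus 3 SD, cut at about 40% in these data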;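 further: 0% = DMSO wells and 100% = unlabeled Bim-BH3 control peptide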
* marks the source's active call; other numbers are inactive results; i = inactive; ? = inconclusive; . = no result given; + = active, no number. A selection: hits, their analogues and other compounds. The true share with any hit is near 1.9%.

SMILES	MEX-5 binding	GLD-1 TGE inh	MCL1-BIM inh	Yeast superoxide	LANA-H2A inh	BCLXL inh	Bcl-xL conf	MCL1 BIM confirm
CC1(C)C(/C=C/C=C/C=C/C=C2\N(CCCCS(=O)(=O)O)c3ccc4ccccc4c3C2(C)C)=[N+](CCCCS(=O)(=O)[O-])c2ccc3ccccc3c21	.	0	90*	84	10	85*	68*	74*
CC(C)N1CC=C2C(C#N)=C(N)C(C#N)(C#N)[C@H](c3ccoc3)[C@H]2C1	?	85*	183*	102	19	158*	78*	100*
CC1CN(C(=O)COC(=O)[C@@H](NC(=O)c2ccccc2Cl)C(C)C)CC(C)O1 (stereo partly specified)	.	0	.	107	0	.	.	.
COc1ccc2nc3ccccc3nc2c1NC(=O)c1ccc(Cl)cc1	-31*	-3	104*	70	-4	50*	82*	105*
Oc1ccc(N=C/C=C/c2ccc(Br)cc2)cc1-c1nc2ccccc2s1	3	20	48*	100	4	46*	27	19
O=C(O)/C(=C/c1ccco1)NC(=O)c1ccc(Br)o1	1	-1	23	96	-5	17	.	.
CCNC(=S)/N=C(/Nc1ccccc1)Nc1nc(C)cc(C)n1	-9	-9	15	98	11	13	.	.
COc1cc(/C=C2\SC(=S)N(c3cccnc3)C2=O)ccc1O	0	-16	60*	96	7	12	21	44*
COc1cc(/C=C2\SC(=S)N(CCCCC(=O)O)C2=O)ccc1OS(=O)(=O)c1ccc(C)cc1	0	1	7	84	-1	14	.	.
CCCCC1OC23CCCCC2C(C#N)(C#N)C1(C#N)C(=N)O3 (stereo unspecified)	-8	83*	127*	105	6	103*	7	3
CC(C)(C)OC(=O)NCCCCCNC(=O)c1[nH]cnc1C(=O)NC1CCN(C(=O)OC(C)(C)C)CC1	.	-1	1	102	-2	-3	.	.
CCCN1CCc2c(sc(NC(=S)NC(=O)c3ccccc3)c2C#N)C1	-2	-102	-87	120	1	-51	.	.
O=C(/C=C/c1ccco1)NC(=S)Nc1cccc(C(=O)O)c1	-34*	5	61*	96	-9	37*	31*	52*
Fc1ccc(-n2nnc(-c3ccccc3Br)n2)cc1	2	4	+	98	3	10	6	8
CCOc1ccc(NC(=O)Cc2ccc(S(=O)(=O)N3CCCCC3)cc2)cc1OCC	.	1	.	77	-1	.	.	.
COC(=O)C1CCCN1C(=O)C12CC3CC(CC(C3)C1)C2 (stereo unspecified)	2	5	13	108	i	9	.	.
C/C(=C\c1ccccc1)C1Nc2cccc3cccc(c23)N1	.	11	41*	79	-7	25	20	20
CCOC(=O)C(C(=O)OCC)c1cc(Br)c2noc3c2c1C(=O)c1ccccc1-3	-32*	171*	196*	113	2	176*	145*	148*
Cc1nnc(SCC(=O)Nc2sccc2C#N)s1	1	8	53*	107	5	29	20	22
O=C1c2cccc3c(O)ccc(c23)C(=O)N1Cc1ccccc1	?	+	+	76	5	+	+	+
COc1ccc(OC)c(NC(=O)COC(=O)c2cc3c(s2)CCC3)c1	1	8	57*	105	1	6	11	43*
COc1cccc(OCCCn2cc(/C=C3/C(=N)N4C=C(C)SC4=NC3=O)c3ccccc32)c1	-29*	6	66*	92	-2	59*	10	15
CC(=O)Nc1cccc(C2=CC(c3ccco3)n3ncnc3N2)c1 (stereo unspecified)	-87*	69*	123*	109	30*	116*	141*	177*
Cc1cccc(N(Cc2ccccc2)C(=O)CN2C(=O)NC3(CCCC3)C2=O)c1	.	-4	-8	104	5	-2	.	.
O=C(COc1ccccc1C(=O)N/N=C\c1ccc(O)c(O)c1)N/N=C/c1ccc(O)c(O)c1	-2	3	56*	100	-2	16	44*	81*
SMILES	MEX-5 binding	GLD-1 TGE inh	MCL1-BIM inh	Yeast superoxide	LANA-H2A inh	BCLXL inh	Bcl-xL conf	MCL1 BIM confirm
COC(=O)c1ccc(NC(=O)COC(=O)c2cccc3c(=O)c(C)c(-c4ccccc4)oc23)cc1	1	-7	-8	116	3	2	.	.
Cn1nc(-c2ccccc2)c2nc3ccccc3nc21	?	-13	55*	102	95*	56*	102*	111*
COc1ccc(C(=O)Nc2ccc(NC(=O)c3ccccc3)cc2)cc1S(=O)(=O)N1CCOCC1	-2	2	-4	96	1	1	.	.
c1coc(CNc2c3c(nc4ccccc24)CCC3)c1	-14	-102	62*	113	0	65*	15	10
CCn1nc(C)c(/C=C2\CCCC3=C2OC(N)=C(C#N)C3c2c(C)nn(CC)c2C)c1C (stereo unspecified)	?	53*	72*	108	-2	76*	70*	85*
Nc1cccc2c1C(=O)N(C(=O)c1cccc(S(=O)(=O)N3CCCC3)c1)C2=O	-4	24	26	99	5	30	.	.
Cc1ccc[n+](-c2nc([O-])sc2C=O)c1	.	156*	+	108	29*	173*	169*	+
N=C1/C(=C\c2ccc(SCc3ccco3)o2)C(=O)N=C2SC=NN12	-34*	21	63*	108	-5	51*	50*	68*
N#CCCN(CCC#N)C(=O)C1c2ccccc2Oc2ccccc21	?	+	+	95	114*	+	28	29
CCOC(=O)CC(=O)CSc1nc(C)cc(-c2cccnc2)c1C#N	3	-1	11	96	2	10	.	.
C=CCSC1=N/C(=C\C=C\c2ccco2)C(=O)S1	0	0	47*	101	10	13	3	27
CC(=O)Nc1ccc(NC(=O)COC(=O)C2CCCCC2)cc1	.	2	.	93	1	.	.	.
CN1CCc2cccc3c2[C@@H]1Cc1ccc(O)c(O)c1-3	.	11	71*	96	+	49*	13	29
Cc1ccc(OCC(=O)c2c(N)n(C)c(=O)n(C)c2=O)c([N+](=O)[O-])n1	.	14	72*	100	-5	36*	23	59*
